# Shiga toxin inh – A qHTS for Small Molecule Inhibitors of Shiga Toxin | Vero cells, Shiga toxin protein synthesis inhibition reporter | inhibition, % at 38.7 µM | 290,000 tested, 9.2% active; in the data active means inhibition mostly above about 28%, no sharp cut-off; inactive means mostly below about 43%; further: 0% is about no effect
# CHX counter – Cycloheximide Counterscreen for Small Molecule Inhibitors of Shiga Toxin | cell reporter, cycloheximide protein synthesis inhibition counterscreen | max response, % | 300,000 tested, 12% active; in the data active means max response mostly above about 13%, no sharp cut-off; inactive means mostly below about 14%; further: read at 38.3 µM for the half of the compounds with a filed dose; 0% is about no effect
# AMA1 RON2 block – qHTS for Inhibitors of AMA1-RON; Towards Development of Antimalarial Drug Lead: Primary Screen; Plasmodium falciparum AMA1 (3D7) - RON2 peptide interaction; AlphaScreen AMA1-biotinylated RON2 peptide binding; Potency, µM (titrated, usually from 58.2 µM), for inactives: at the top dose activity change, negative = inhibition, most hits filed as inhibitors; 360,000 tested, 0.2% active;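 further: potency means the concentration at half of the fitted maximal effect; 0% = vehicle wells and -100% = peptide control; nearly all actives have a fitted effect of over 45% in size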
#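 AMA1 (3D7) with his tag at 25 nM final met compounds first, then biotinylated RON2 peptide at 25 nM; detection used donor plus acceptor beads, 10 µg/mL apiece, read by AlphaScreen after 30 min at room temperature.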
# SARS PLpro yeast – qHTS of Yeast-based Assay for SARS-CoV PLP | 330,000 tested, 0.19% active | Potency, µM (highest dose often 32.9 µM), without a hit: top-dose activity, positive = growth rescue, actives largely listed as activators | AID 485353, 2010 | S. cerevisiae expressing SARS-CoV PLpro, growth rescue; calls by dose curve; further: potency means the concentration at half of the fitted maximal effect; 0% is about no effect; nearly all actives have a fitted effect of over 55% in size
# Pf growth 48h – Primary qHTS for delayed death inhibitors of the malarial parasite plastid, 48 hour incubation. P. falciparum luciferase growth in erythrocytes, 48 h. Potency, µM (top dose mostly 28.7 µM), for the others: at the highest dose activity change, negative = inhibition, most hits filed as inhibitors. 310,000 tested, 5.9% active; further: potency means the concentration at half of the fitted maximal effect; on the % scale 0 is the no-effect control and ±100 the full control effect
#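 Growth was read as firefly luciferase luminescence after a 48 h, 37 C, 5% CO2 exposure of compounds to reporter-bearing P. falciparum cultures (0.1% parasitemia, 2% hematocrit final) in Albumax-supplemented RPMI 1640.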
# Pf growth 96h – Primary qHTS for delayed death inhibitors of the malarial parasite plastid, 96 hour incubation | P. falciparum luciferase reporter growth, 96 h | Potency, µM (highest dose often 28.7 µM), for inactives: at the highest dose activity change, negative = inhibition, hits mostly inhibitors | 320,000 tested, 6.9% active | AID 504834, 2011; further: potency means the concentration at half of the fitted maximal effect; on the % scale 0 is the no-effect control and ±100 the full control effect
#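 Parasite growth measured via integrated firefly luciferase reporter in P. falciparum. Infected erythrocytes at 2% hematocrit, 0.05% parasitemia final were treated 96 hours at 37 C under 5% CO2, and luminescence was read.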
# An asterisk follows results filed as active; i = inactive; ? = inconclusive; / = no result shown; + = active, no number; [ ] = dose if it differs, or a comment. In the library only some 19% were active in any assay of this set; here they are far more common. Unless noted, the call rests on the fitted dose curve; in most records, active means well fitted curve in the direction sought with a large enough effect; inconclusive means small, poorly fitted or top-dose-only effect, or another doubt; inactive means no such curve, though single readings can be large; an effect the other way counts as inactive or inconclusive.
SMILES,Shiga toxin inh,CHX counter,AMA1 RON2 block,SARS PLpro yeast,Pf growth 48h,Pf growth 96h
Cc1c(N=C2N=C(NC(=O)c3ccc(F)cc3)c3ccccc32)c(=O)n(-c2ccccc2)n1C,-2.1,-1.0,-9.2%,1.2%,7.38µM*,9.3%[5.75 µM]
COc1ccc(C2=NC(=O)/C(=C\c3cc(OC)c(OC)c(OC)c3)O2)cc1,13.4,2.0,17.1%,-2.0%,16.4%,0.928µM*
c1ccc(COc2ncnc3c2ncn3CCCNCc2ccc3c(c2)OCO3)cc1,/,/,6.4%,/,/,/
COC(=O)N1C(=O)[C@@](Cc2ccccc2)(c2ccccc2)N1C(=O)OC,9.5,11.9*,-5.4%,-4.5%,-7.4%,?
O=C(Nc1cccs1)Nc1c(F)c(F)cc(F)c1F,-6.4,2.5,1.7%,13.6%,?,4.65µM*
NS(=O)(=O)c1ccc(N=Cc2c(O)n(-c3nccs3)c(=O)c3ccccc23)cc1,-2.5,0.2,-22.9%,1.1%,4.65µM*,?
CCCCCC(O)(c1ccccc1)C(CN1CCOCC1)c1ccccc1 (stereo not drawn),-1.2,-2.7,-11.9%,-5.0%,2.62µM*,0.0%
COc1ccc(C(=O)N2CCc3cc4c(cc3C2C)OCCCO4)cc1 (stereo not drawn),7.2,-0.9,-3.7%,3.2%,?,13.1µM*
COc1ccc(/C=N/NC(=O)c2c(Br)cnn2C)c2ccccc12,7.0,-0.3,9.1%,-2.0%,-14.5%,-22.3%
COC(=O)c1ccc(Sc2ccc(C)cc2)c(N)c1,57.2*,57.0*,27.6%,-3.0%,52.5%,30.3%
Cc1ccc(SCC(=O)NCCN2C(=O)CSC2=O)cc1C,29.2,25.5,-6.6%,1.6%,/,77.2%
COc1ccc(C2=NOC(C(=O)Nc3cc(Br)ccc3O)C2)cc1OC (stereo not drawn),-3.2,-2.5,-6.5%,-9.1%,14.7µM*,1.8%
O=C1CC(NS(=O)(=O)c2ccc(F)cc2)CN1c1ccc2c(c1)OCCO2 (stereo not drawn),/,/,4.9%,-1.0%,3.5%,-12.0%
CC(=O)c1c(C)[nH]c(C(=O)NCCc2ccccc2)c1C,104.2*,36.4*,-1.3%,8.0%,20.6%,i
CCN(C(=O)Cc1cccs1)c1nnc(-c2cc(OC)c(OC)c(OC)c2)s1,-4.1,-1.4,5.4%,-0.3%,5.22µM*,-17.4%
O=C(OCc1cc([N+](=O)[O-])cc2c1OCOC2)c1ccccn1,35.2,32.8*,7.1%,-0.4%,8.5%,47.8%
CCN(CC)CCCNC(=O)c1ccc(S(=O)(=O)Nc2ccc(C)c(C)c2)cc1,/,/,5.5%,-3.4%,?,?
CCN1C(=O)[C@H]2[C@@H](c3ccc(-c4cccc(Cl)c4)cc3)N[C@@](CC(C)C)(C(=O)OC)[C@H]2C1=O,/,/,-0.9%,-8.0%,/,/
CC1(C)Cc2c(sc3nc(SCC(=O)N4CCOCC4)nc(N)c23)CO1,1.5,7.2,-0.7%,3.5%,-6.1%,?
O=C(Nc1nccs1)c1cccnc1,-11.4,1.8,11.3%,2.1%,45.4%,?
COc1ccc(/C=C/C(=O)c2ccc(O)cc2)cc1CN1CCOCC1,-9.0,4.4,-14.1%,24.7%,?,-17.6%
Cc1cccc(CC(=O)NCCS(=O)(=O)N2CCN(c3ccccc3)CC2)c1,/,/,0.3%,/,/,/
COc1cccc(NC(=O)C(=O)NCCc2ccc(F)cc2)c1,90.7*,40.9*,-12.4%,-0.2%,95.3%,114.5%
O=C(Nc1ccc(Cl)cc1)Nc1cnccn1,26.3,27.4*,3.3%,-1.9%,2.5%,-5.2%
CCOC(=O)c1ccc(-n2nc(C)cc2C)cc1,+,15.3*,-1.6%,0.9%,34.2%,67.1%
SMILES,Shiga toxin inh,CHX counter,AMA1 RON2 block,SARS PLpro yeast,Pf growth 48h,Pf growth 96h
Cc1ccc(N(CC(=O)NCCc2ccccc2)C(=O)CCC(=O)Nc2cc(C)ccn2)cc1,9.1,-2.8,0.7%,-4.3%,-4.2%,7.2%
CCOC(=O)CNC(=O)CSc1ncnc2c1cnn2-c1ccccc1,-6.0,8.5,-6.4%,1.7%,13.4%,-3.2%
Cc1ccc(NC(=O)ON=C2CCCC2)cc1,+,54.9*,9.3%,/,4.65µM*,19.9%
COc1ccc([C@H]2C[C@@H](O)C[C@@H](CCn3cc(-c4ccccc4)nn3)O2)cc1,/,/,-1.8%,/,/,/
O=C(NCc1cccs1)c1ccccc1,-1.4,-3.0,3.6%,-7.6%,/,-15.5%
COc1ccc2cc3c(N)nn(C(=O)c4ccc(F)cc4)c3nc2c1,-16.2,-1.3,0.0%,0.1%,?,?
CCCOc1ccc(/C=C/C(=O)NCc2ccccc2)cc1,12.3,-2.0,23.7%,-14.3%,?,-21.3%
CCn1c2ccccc2c2cc(NC(=O)CSc3nnc(-c4ccc(OC)c(OC)c4)n3N)ccc21,-7.1,-1.4,-1.0%,-23.4%,?,?
O=C(c1cc(Cl)ccc1Cl)N1CCc2ccccc21,-3.2,-3.4,2.0%,-6.2%,-11.7%,?
Cc1ccc(NC(=O)C2C3CCC(O3)C2C(=O)O)cc1Cl (stereo not drawn),-3.1,-2.0,-15.7%,-14.6%,6.9%,13.1µM*
Cc1ccc(C(=O)Nc2ccccc2C(=O)NC(CC(=O)O)C(=O)O)cc1 (stereo not drawn),17.2,2.9,1.7%,-0.2%,64.9%,?
O=C(c1ccccc1)c1ccc(O)cc1O,-2.0,7.3,1.4%,-5.3%,29.4%,42.0%
CCN1C(=O)C(C(=O)Nc2ccc(OC)cc2)C2CC1(C)Oc1ccccc12 (stereo not drawn),45.6*,14.2,0.0%,-4.2%,?,15.0%
CCOC(=O)C1C(=O)C(=O)N(C(C)C)C1C(=O)OCC (stereo not drawn),/,/,-4.7%,/,/,/
Cc1ccc(NC(=S)NC2CCCC2)c(C)c1,30.9,11.1,15.0%,10.0%,?,-2.1%
COc1ccccc1-c1cc(C(=O)NCCN2CCOCC2)no1,10.7,1.1,-26.3%,3.0%,-3.0%,?
CC(C)COc1ccc(CNC(=S)Nc2ccccc2)cc1Cl,-2.7,-3.1,77.9%,-3.0%,-11.9%[0.00184 µM],?
CCOCC(=O)Nc1cc(C(=O)NCCc2ccccc2)ccc1Cl,42.8*,42.0*,13.3%,-2.6%,107.8%,78.9%

# Screening data as filed in PubChem.
